# In PubChem BioAssay:
# Assays:
# [1] = test system: Human papillomavirus type 1a protein E7 (residues 44-93); assay: small molecules binding HPV E7 44-93 – biochemical, small-molecule microarray, residues 44-93, 635 nm fluorescence, primary screen (AID 1108); details: fluorescence 635 nm, higher = more signal;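 also: E7 fragment applied at 1 µg/mL in TBST for 1 h at 4 C; score combines spot fluorescence with its signal to noise ratio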
# [2] = hepatitis C replication reporter changes, two-sided – Huh7 cells, luciferase reporter, HCV replication inhibitor project, primary screen (AID 1109); details: Huh7 HCV replicon luciferase reporter, 48 h; higher = more signal;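 also: huh7 hepatoma cells harbouring a luciferase neomycin HCV replicon reporter; luciferase luminescence as measure of HCV replicon replication; test concentration not given here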
# [3] = biological target: Left-right determination factor 2 (Homo sapiens) (UniProt O00292); assay: small molecules binding LEFTY2 protein – biochemical, small-molecule microarray, 635 nm fluorescence scan, primary screen (AID 1110); details: higher = more signal
# [4] = biological target: Calmodulin-1 (Homo sapiens) (UniProt P0DP23); assay: small molecules binding calmodulin-1 with EGTA – biochemical, small-molecule microarray, Cy5-labelled CALM1, profiling panel (AID 1111); details: Cy5-CALM1 binding fluorescence, higher = more signal;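 also: labelled calmodulin applied in Tris saline Tween buffer holding calcium plus EGTA and DTT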
# [5] = biological target: Calmodulin-1 (Homo sapiens) (UniProt P0DP23); assay: small molecules binding Ca-loaded calmodulin-1 – biochemical, small-molecule microarray, Cy5-labelled CALM1, plus calcium, artefact control for SMM control-protein annotation, profiling panel (AID 1112); details: Cy5-CALM1 binding fluorescence, higher = more signal;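 also: score merges spot fluorescence with signal to noise from triplicate slides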
# [6] = probe aWnt5a binding to arrayed compounds – biochemical, biotinylated probe, 635/667 nm fluorescence, primary screen (AID 1113); details: small-molecule microarray, higher = more signal;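 also: score merges 667 nm fluorescence intensity with signal-to-noise per printed feature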
# [7] = probe aShh binding to arrayed compounds – biochemical, biotinylated probe, 635/667 nm fluorescence, primary screen (AID 1114); details: small-molecule microarray, higher = more signal;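 also: probe is biotin-labelled aShh protein from a stem cell growth factor screen; measures binding of labelled protein to compounds printed on the slide; score merges feature fluorescence at 667 nm with signal-to-noise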
# [8] = probe aNog binding to arrayed compounds – biochemical, biotinylated probe, 635/667 nm fluorescence, primary screen (AID 1115); details: small-molecule microarray, higher = more signal;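 also: probe is biotinylated aNog protein used at 0.15 µg/mL for 1 h at 4 C; z-score combines 667 nm fluorescence of each spot with its signal to noise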
# [9] = biological target: Torsin-1A-interacting protein 1 (Homo sapiens) (UniProt Q5JTV8); assay: compound microarray binding of lysate hLAP1 – cell lysate, small-molecule microarray, COS7 lysate, 635/667 nm fluorescence, primary screen (AID 1116); details: 635 nm fluorescence, higher = more signal
# [10] = biological target: Alpha-bungarotoxin (Bungarus multicinctus) (UniProt P60615); assay: compounds binding labelled alpha-BTX control protein – biochemical, small-molecule microarray, Alexa647 label, 635/667 nm fluorescence, artefact control for SMM control protein annotation, profiling panel (AID 1117); details: alpha-BTX-A647 binding fluorescence, higher = more signal
# Chain of Alpha-bungarotoxin (Bungarus multicinctus) (P60615 whole entry, looked up): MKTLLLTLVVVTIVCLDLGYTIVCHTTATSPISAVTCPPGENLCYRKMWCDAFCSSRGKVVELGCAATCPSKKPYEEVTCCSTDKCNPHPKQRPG
# Chain of Left-right determination factor 2 (Homo sapiens) (O00292 whole entry, looked up): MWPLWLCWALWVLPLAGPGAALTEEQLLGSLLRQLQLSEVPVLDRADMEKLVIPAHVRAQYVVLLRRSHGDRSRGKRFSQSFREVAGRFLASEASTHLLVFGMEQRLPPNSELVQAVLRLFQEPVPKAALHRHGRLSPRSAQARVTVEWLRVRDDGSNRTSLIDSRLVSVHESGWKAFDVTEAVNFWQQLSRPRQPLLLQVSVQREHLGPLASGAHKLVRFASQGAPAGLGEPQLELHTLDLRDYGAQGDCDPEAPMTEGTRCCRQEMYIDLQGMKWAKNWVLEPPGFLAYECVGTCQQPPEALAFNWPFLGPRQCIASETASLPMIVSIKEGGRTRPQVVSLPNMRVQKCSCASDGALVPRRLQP
# Chain of Torsin-1A-interacting protein 1 (Homo sapiens) (Q5JTV8 whole entry, looked up): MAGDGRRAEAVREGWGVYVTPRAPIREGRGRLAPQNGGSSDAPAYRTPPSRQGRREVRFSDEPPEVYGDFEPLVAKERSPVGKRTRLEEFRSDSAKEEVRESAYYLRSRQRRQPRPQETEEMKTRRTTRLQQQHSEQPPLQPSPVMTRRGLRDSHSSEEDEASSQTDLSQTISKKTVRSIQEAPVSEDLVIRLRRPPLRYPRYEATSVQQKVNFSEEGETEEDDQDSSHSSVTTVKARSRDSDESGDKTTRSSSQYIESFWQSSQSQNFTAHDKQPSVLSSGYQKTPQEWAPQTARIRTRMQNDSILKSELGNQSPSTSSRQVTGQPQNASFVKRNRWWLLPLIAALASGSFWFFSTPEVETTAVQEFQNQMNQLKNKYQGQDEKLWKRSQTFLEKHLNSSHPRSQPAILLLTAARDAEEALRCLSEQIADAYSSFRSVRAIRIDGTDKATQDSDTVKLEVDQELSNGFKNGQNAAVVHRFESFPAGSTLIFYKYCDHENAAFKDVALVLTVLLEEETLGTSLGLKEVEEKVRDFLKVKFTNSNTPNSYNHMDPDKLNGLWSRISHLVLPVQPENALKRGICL
SMILES,composite z-score [1],z-score [2],composite z-score [3],composite z-score [4],composite z-score [5],composite z-score [6],composite z-score [7],composite z-score [8],composite z-score [9],composite z-score [10]
CO[C@H]1COC(=O)CC=C[C@@H](C)COC(=O)[C@H]2CCCN2C(=O)CC=C[C@H]1C,-0.858,-0.0849,1.48,-1.05,-1.72,-0.0721,0.684,-0.542,1.03,-1.25
Cc1ccc(C(C)C)n1C(=O)OC(C)(C)C,0.471,1.85,0.587,-0.159,-0.659,-0.0704,-0.13,-0.255,0.241,0.0251
CCOC(=O)NN=C1C[C@@H](O)[C@@H](O)[C@@H]2[C@@H]3C(=O)N(C[C@@H]4CCCO4)C(=O)[C@@H]3CC[C@H]12,0.463,-0.0078,0.828,-0.47,-0.593,-0.169,-0.0146,-0.166,0.998,-0.213
CC(=O)OC[C@H]1O[C@H](CC=NO[C@H](C)c2cn([C@@H]3COC[C@H]3O)nn2)C=C[C@@H]1OC(C)=O,-0.535,-0.774,0.0524,-0.616,-0.934,-0.0685,-0.206,-0.17,0.637,0.799
CO[C@H]1COC(=O)CC=C[C@H](C)[C@H](OC)COC(=O)[C@@H](C)NC(=O)CC=C[C@@H]1C,-2.87,-2.14,0.953,-0.735,-1.49,-0.101,-0.0681,-0.21,0.229,-0.32
COC(=O)CC=C[C@@H](C)[C@@H](C=NOC(C)CN1CCCCc2nc(C)c(C)cc21)OC (stereo not given in full),1.04,-1.23,1.11,-0.452,-1.05,-0.1,-0.138,-0.619,0.449,0.143
CO[C@@H]1C=CCC(=O)N[C@@H](C)C(=O)OC[C@@H](NS(=O)(=O)c2ccc(C)cc2)[C@H](C)C=CCC(=O)OC[C@H]1C,-0.844,0.46,0.957,-0.062,-0.417,-0.18,0.0442,-0.0116,-0.159,-0.135
CC(C)=NO[C@H](C)c1cn([C@@H]2COC[C@H]2O)nn1,0.427,0.78,0.48,-0.312,-0.956,-0.169,-0.138,-0.216,0.26,0.159
CO[C@@H](C1CCCCC1)[C@@H](C)[C@H](OCc1cccc(Br)c1)[C@@H](C)CO,-0.18,-1.88,0.481,-0.434,0.318,-0.139,-0.0709,0.0649,0.0682,-0.378
CCCCOC(OCCCC)C(O)CSc1ccc2ccccc2c1 (stereo not given),0.711,0.0395,0.64,-0.24,-0.19,-0.0441,0.171,-0.0281,0.506,0.086
CCOC(=O)[C@H](Cc1ccccc1)NC(=O)CCC1CC(OC(=O)NCc2ccc3c(c2)OCO3)CC2(CCCC(COC(=O)NCCCN3CCCC3=O)O2)O1 (stereo not given in full),1.35,-1.93,0.56,0.972,0.356,-0.0607,-0.229,-0.0604,0.799,0.426
COc1ccc(-c2cnnc(CCCn3ccnc3-c3ccccc3)n2)cc1,0.412,-2.57,0.774,0.212,-0.686,-0.103,-0.0769,-0.395,0.917,0.587
COC(=O)[C@H](C)NC(=O)CCC1CC(OC(=O)NCCc2ccc(F)cc2)CC2(CCCC(COC(=O)NCCc3ccccc3OC)O2)O1 (stereo not given in full),1.35,-0.466,0.638,0.48,-0.211,-0.0403,0.0141,0.177,0.195,0.434
COC(=O)CC=C[C@@H](C)[C@@H](C=NOC[C@@H](C)[C@H](OCc1ccccc1)C(C)C)NS(=O)(=O)c1ccc(C)cc1,-0.482,-1.44,0.21,-1.51,-1.26,-0.148,-0.0977,-0.541,0.161,-1.25
O=C1C=C[C@@H](O)[C@@H]2[C@@H]3C(=O)N(c4cccc(Oc5ccccc5)c4)C(=O)[C@@H]3CC[C@@H]12,0.242,-2.07,0.594,-0.203,-0.477,-0.152,-0.0626,-0.381,0.503,0.0671
CC#CCOCCC=C1c2ccccc2[C@@H](OC)[C@@H]1C,-1.14,-0.692,0.0778,-1.06,-1.18,-0.0977,-0.138,-0.209,0.139,-0.0725
CCCC[C@H]1CN2[C@@H](CC[C@@H](C)[C@@H]2c2ccc(Br)cc2)C(=O)O1,1.01,-1.04,0.671,0.849,-0.0228,-0.158,0.0121,-0.188,0.755,0.678
O=C1[C@H]2[C@H]3[C@H](O)[C@H](O)CC(=NO[C@@H]4O[C@H](CO)[C@@H](O)[C@H](O)[C@H]4O)[C@@H]3CC[C@H]2C(=O)N1C[C@@H]1CCCO1,1.3,-0.682,0.495,-0.158,-0.572,-0.28,-0.0769,-0.238,-0.0974,-0.103

SMILES,composite z-score [1],z-score [2],composite z-score [3],composite z-score [4],composite z-score [5],composite z-score [6],composite z-score [7],composite z-score [8],composite z-score [9],composite z-score [10]
CC(C)(C)N1C(=O)[C@H]2[C@@H]3C(=CC[C@H]2C1=O)C(=O)[C@H]1O[C@H]1[C@H]3O,-2.12,-4.79,0.341,-1.08,-1.48,-0.0735,-0.273,-0.571,-0.139,-0.0321
CC(=O)OC[C@H]1O[C@H](CCON=C(C)C)C=C[C@@H]1OC(C)=O,-0.306,-0.684,0.304,-0.42,-0.268,-0.152,-0.0769,-0.324,0.3,0.501
CC(C)[C@@H](OCc1ccccc1)[C@H](C)C=NO[C@@H](C)c1cn([C@H](CO)Cc2ccccc2)nn1,0.402,-1.87,0.277,-0.38,-0.281,-0.135,-0.273,0.0715,0.217,-0.0804
O=C1[C@H]2CCn3c(=O)n(-c4ccccc4)c(=O)n3[C@H]2[C@H](O)[C@@H]2O[C@H]12,-0.453,-0.687,0.33,-0.14,-0.391,-0.247,-0.124,-0.0428,0.085,0.658
Cc1cc2c(nc1C)CCCCN2CC(O)CN1CCCc2nc(-c3ccc(Br)cc3)ccc21 (stereo not given),0.599,-0.116,0.615,0.114,-0.823,0.093,0.304,0.17,0.404,0.888
CCOC(=O)[C@H](CC(C)C)NC(=O)CCC1CC(OC(=O)NCCc2ccc(F)cc2)CC2(CCCC(COC(=O)NCc3cccc(C(F)(F)F)c3)O2)O1 (stereo not given in full),1.38,-0.0709,0.605,-0.134,-0.448,-0.129,-0.154,0.28,0.274,0.342
C#CCCCON=C1[C@H]2CCn3c(=O)n(Cc4cc5c(cc4Cl)OCO5)c(=O)n3[C@H]2[C@H](O)[C@@H]2O[C@H]12,0.493,0.113,0.711,-0.692,-1.22,-0.129,-0.273,-0.162,0.526,0.499
C#CCCCON=C1C[C@@H](O)[C@@H](O)[C@@H]2[C@@H]3C(=O)N(C4CCCCC4)C(=O)[C@@H]3CC[C@@H]12,0.428,-0.0098,0.321,-0.346,-0.342,-0.0685,-0.212,-0.494,0.366,0.281
CC(C)=NOC(C)CN1CCCc2nc(C)c(C)cc21 (stereo not given),1.17,0.302,0.75,-0.291,-0.869,-0.0718,0.214,-0.0809,-0.0182,0.32
C[C@@H]1CC[C@H]2C(=O)OC(CN3C(=O)c4ccccc4C3=O)CN2[C@H]1c1ccc(Br)cc1 (stereo not given in full),0.901,0.302,0.113,1.53,0.772,-0.091,0.111,0.243,0.419,0.666
CC(C)=CCCC(C)=CCON=C1C[C@@H](O)[C@@H](O)[C@@H]2[C@@H]3C(=O)N(C4CCCCC4)C(=O)[C@@H]3CC[C@H]12,0.684,-0.127,0.594,-0.432,-1.2,-0.0425,-0.0904,-0.341,-0.0853,0.713
COC(=O)[C@H](C)NC(=O)CCC1CC(OC(=O)NCc2ccc3c(c2)OCO3)CC2(CCCC(COC(=O)NCCCN3CCCC3=O)O2)O1 (stereo not given in full),1.32,-1.87,0.849,0.924,-0.151,-0.0644,-0.186,0.0215,0.286,0.88
CC(=O)OC[C@H]1O[C@H](CC=NOC[C@@H](O)COCc2ccco2)C=C[C@@H]1OC(C)=O,-0.646,0.586,0.898,-1.18,-2.22,-0.102,-0.356,-0.498,1.58,-0.663
CC(CCN1CCCc2nc(C)c(C)cc21)=NO[C@H](C)c1cn([C@H](CO)Cc2ccccc2)nn1,1.01,-1.73,0.796,-0.276,-0.519,-0.0704,-0.16,0.029,0.613,-0.207
C[C@@H](c1ccccc1)N1C(=O)[C@H]2[C@H]3[C@H](O)[C@H](O)CC(=NOCc4ccccc4)[C@@H]3CC[C@H]2C1=O,-0.233,-0.701,0.11,-0.38,-0.0198,0.0061,-0.276,0.593,0.348,0.993
CO[C@H]1COC(=O)[C@H](C)COC(=O)[C@H](C)NC(=O)CC=C[C@H]1C,0.429,-0.935,0.945,-0.891,-1.85,-0.154,0.0121,-0.41,0.143,-0.369
O=C1[C@H]2[C@H]3[C@H](O)[C@H](O)CC(=NO[C@@H]4O[C@H](CO)[C@@H](O)[C@H](O)[C@H]4O)[C@@H]3CC[C@H]2C(=O)N1C1CCCCC1,0.578,-0.0851,0.616,0.159,-0.616,0.0101,-0.0593,-0.198,0.0912,0.0069
C[C@H]1CC[C@@H](C(=O)O)N[C@@H]1c1ccc(C#Cc2ccccc2)cc1,0.942,-4.69,0.753,0.119,-0.332,-0.0203,-0.154,-0.256,0.666,0.966
